The record followed here is PubChem BioAssay.

One may read the AC50 as the concentration at which the activity in the assay is half-maximal. In general, viability refers to a read-out of living cells in per cent, often relative to untreated cells. One may read the IC50 as the concentration that inhibits the measured activity by half.

Results filed as inconclusive are left out. The source made the active and inactive calls.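 The calls were made as follows, unless noted: active = normalized viability below 100% at a tested concentration; inactive = the rest.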

Test [1] in a line: growth inhibition of DIPG glioma cells, dose response, cell-based, SU-DIPG-XVII, MIPE5.0, CellTiter-Glo, qHTS (AID 1347060; cut-off not given, nearly all actives have AC50 up to about 26 µM;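 as to AC50: cells exposed to compound for 48 hours before viability readout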). The conditions noted are these: SU-DIPG-XVII viability, CellTiter-Glo ATP luminescence. In general terms: Cellular ATP, detected with luciferase, serves as a proxy for viable cell number.
A short description of test [2]: JHH-DIPG-1 glioma cell viability, MIPE5.0 library, CellTiter-Glo luminescence, qHTS (AID 1347067; cut-off not given, nearly all actives have AC50 up to about 26 µM;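 also: cells exposed to compound for 48 hours before readout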). As to conditions: JHH-DIPG-1 glioma viability, CellTiter-Glo ATP luminescence.
Test [3] can be described thus: SU-DIPG-XXV glioma cell viability, MIPE5.0 library, qHTS (AID 1347068; cut-off not given, nearly all actives have IC50 up to about 30 µM;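 as to IC50: cells exposed to compound for 48 hours before viability readout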). On the technique in general: qHTS replaces the single test concentration by a dilution series.
The nature of test [4]: ovarian cancer cell viability with rucaparib, profiling panel, oncology-focused library, rucaparib conditional (AID 1508598). As to conditions: patient-derived ovarian cancer cells, CellTiter-Glo viability, 144 h, stronger effect = lower value.
The nature of test [5]: liver-stage malaria parasite growth inhibition, primary screen, cell-based, HepG2, luciferase luminescence, HepG2 viability (AID 624349; in the data active = parasite load remaining mostly below about 12%, no sharp cut-off; inactive = mostly above about 10%;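 also: 100% = mean of DMSO negative control wells on the same plate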). The conditions noted are these: P. berghei liver stage in HepG2, luciferase luminescence, concentration not given here; parasite load remaining: stronger effect = lower value; viability: measured here: HepG2 viability without parasites.
Test [6] in a line: sensitizers of A549 cells to miR-34 induction, primary screen, imaging, A549 dox-inducible miR-34, nuclei and caspase counts (AID 1347080;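 active = compounds whose cell count with miR-34 switched on is under 0.7 times the count with it off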). The conditions noted are these: A549 miR-34 inducible, Hoechst nuclei count, 48 h.
Test [7] can be described thus: survival rescue of mitochondrial mutant cells in low glucose, primary screen, MELAS cybrids, Rieske KO mouse fibroblasts, CellTiter-Glo (AID 1508586;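 active = mean z-score across replicates of 1.96 or higher in either the MELAS or the Rieske mutant cell line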;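 also: z relative to plate mean and SD of compound and empty wells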).
Test [8] in a line: growth inhibition of DIPG glioma cells, dose response, cell-based, SU-DIPG-XIII, MIPE4.0, CellTiter-Glo, qHTS (AID 1347061; cut-off not given, nearly all actives have AC50 up to about 37 µM;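 also: cells exposed to compound for 48 hours before readout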). As to conditions: SU-DIPG-XIII viability, CellTiter-Glo ATP luminescence.
Test [9] in a line: growth inhibition of DIPG glioma cells, dose response, cell-based, JHH-DIPG-1, MIPE4.0, CellTiter-Glo, qHTS (AID 1347062; cut-off not given, nearly all actives have AC50 up to about 27 µM). As to conditions: JHH-DIPG-1 viability, CellTiter-Glo ATP luminescence.
Test [10] is described as follows: growth inhibition of DIPG glioma cells, dose response, cell-based, SU-DIPG-IV, MIPE4.0, CellTiter-Glo, qHTS (AID 1347063; cut-off not given, nearly all actives have AC50 up to about 30 µM;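 also: compound exposure lasted 48 hours before the viability readout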). The conditions noted are these: SU-DIPG-IV viability, CellTiter-Glo ATP luminescence.
A short description of test [11]: growth inhibition of DIPG glioma cells, dose response, cell-based, SU-DIPG-XIII, MIPE5.0, CellTiter-Glo, qHTS (AID 1347064; cut-off not given, nearly all actives have AC50 up to about 23 µM). The conditions noted are these: SU-DIPG-XIII viability, CellTiter-Glo ATP luminescence.
A short description of test [12]: viability loss in pontine glioma line – cell-based, SU-DIPG-XXV, MIPE5.0, CellTiter-Glo, qHTS, dose response (AID 1347065; cut-off not given, nearly all actives have AC50 up to about 26 µM;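 also: cells exposed to compound for 48 hours before ATP readout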). The conditions noted are these: CellTiter-Glo ATP luminescence.
Test [13] can be described thus: SU-DIPG-VI glioma cell viability, MIPE4.0 library, CellTiter-Glo luminescence, qHTS (AID 1347066; cut-off not given, nearly all actives have AC50 up to about 30 µM;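 also: cells exposed to compound for 48 hours before readout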). The conditions noted are these: CellTiter-Glo ATP luminescence.

Consider `Cc1cc(CS(=O)(=O)c2ccccc2)cc(OCc2ccc(CN3CCC[C@@H]3CO)cc2)c1`, for which the concentration at half-maximal activity (AC50) in [1] was 26.3 µM (active). For the same compound, the call in test [2] and in test [3] was inactive. Further, the viability is 111% (inactive) in test [4] (at 0.000305 µM, OCI-C5x cells, with rucaparib 10 µM, 100% = cells with rucaparib alone); 109% (inactive) in test [4] (at 0.000305 µM, OCI-C5x cells, without rucaparib); 97% (active) in test [4] (at 0.000305 µM, OCI-P5x cells, with rucaparib 20 µM, 100% = cells with rucaparib alone); 106% (inactive) in test [4] (at 0.000305 µM, OCI-P5x cells, without rucaparib); 113% (inactive) in test [4] (at 0.00122 µM, OCI-C5x cells, with rucaparib 10 µM, 100% = cells with rucaparib alone); 120% (inactive) in [4] (at 0.00122 µM, OCI-C5x cells, without rucaparib). The viability in test [4] (at 0.00122 µM, OCI-P5x cells, with rucaparib 20 µM, 100% = cells with rucaparib alone) is 103% (inactive); in test [4] (at 0.00122 µM, OCI-P5x cells, without rucaparib), 108% (inactive); in [4] (at 0.00488 µM, OCI-C5x cells, with rucaparib 10 µM, 100% = cells with rucaparib alone), 111% (inactive); in [4] (at 0.00488 µM, OCI-C5x cells, without rucaparib) it was 127% (inactive); in test [4] (at 0.00488 µM, OCI-P5x cells, with rucaparib 20 µM, 100% = cells with rucaparib alone) it was 99.4% (active); in test [4] (at 0.00488 µM, OCI-P5x cells, without rucaparib) it was 107% (inactive). The viability in test [4] (at 0.0195 µM, OCI-C5x cells, with rucaparib 10 µM, 100% = cells with rucaparib alone) is 116% (inactive); in [4] (at 0.0195 µM, OCI-C5x cells, without rucaparib), 116% (inactive); in [4] (at 0.0195 µM, OCI-P5x cells, with rucaparib 20 µM, 100% = cells with rucaparib alone), 107% (inactive); in [4] (at 0.0195 µM, OCI-P5x cells, without rucaparib) it was 103% (inactive); in test [4] (at 0.0781 µM, OCI-C5x cells, with rucaparib 10 µM, 100% = cells with rucaparib alone), 123% (inactive); in test [4] (at 0.0781 µM, OCI-C5x cells, without rucaparib), 125% (inactive). For the same compound, the viability in test [4] (at 0.0781 µM, OCI-P5x cells, with rucaparib 20 µM, 100% = cells with rucaparib alone) is 99.2% (active); in test [4] (at 0.0781 µM, OCI-P5x cells, without rucaparib), 108% (inactive); in test [4] (at 0.313 µM, OCI-C5x cells, with rucaparib 10 µM, 100% = cells with rucaparib alone), 116% (inactive); in test [4] (at 0.313 µM, OCI-C5x cells, without rucaparib), 111% (inactive); in [4] (at 0.313 µM, OCI-P5x cells, with rucaparib 20 µM, 100% = cells with rucaparib alone), 106% (inactive); in test [4] (at 0.313 µM, OCI-P5x cells, without rucaparib), 109% (inactive). In addition, the viability in [4] (at 1.25 µM, OCI-C5x cells, with rucaparib 10 µM, 100% = cells with rucaparib alone) was 117% (inactive); in [4] (at 1.25 µM, OCI-C5x cells, without rucaparib) it was 123% (inactive); in test [4] (at 1.25 µM, OCI-P5x cells, with rucaparib 20 µM, 100% = cells with rucaparib alone), 99.2% (active); in [4] (at 1.25 µM, OCI-P5x cells, without rucaparib) it was 105% (inactive); in test [4] (at 5 µM, OCI-C5x cells, with rucaparib 10 µM, 100% = cells with rucaparib alone), 127% (inactive); in test [4] (at 5 µM, OCI-C5x cells, without rucaparib), 122% (inactive). Moreover, the viability in [4] (at 5 µM, OCI-P5x cells, with rucaparib 20 µM, 100% = cells with rucaparib alone) was 95.9% (active); in test [4] (at 5 µM, OCI-P5x cells, without rucaparib) it was 99.8% (active).
For the compound `NS(=O)(=O)c1ccc(Cc2c(-c3cccc(-c4ccccc4)c3)nn(-c3nc(C(=O)O)cs3)c2CC2CC2)cc1`, the concentration at half-maximal activity (AC50) in test [1] is 23.5 µM (active); in test [2], 20.9 µM (active). Besides, the result in test [3] was inactive.
As for `CC(C)n1cnc2c(NCCCCCCNC(=O)OC(C)(C)C)nc(NCCO)nc21`, in [5], the parasite load remaining is 47.6% (inactive) and the viability amounted to 102%. Besides, the AC50 in test [1] was 23.5 µM (active). Further, in test [2], the AC50 is 18.6 µM (active).
Consider `COCCOC(=O)N1CCN(S(=O)(=O)c2cc(F)c(Oc3ccc(Cl)cc3)c(F)c2)C(C(=O)NO)C1` (configuration not stated), for which the call in test [1] was inactive. Also, the half-maximal activity concentration (AC50) in [2] was 16.6 µM (active). Besides, the concentration for half-maximal inhibition (IC50) in test [3] is 20.9 µM (active).
For the compound `CC[C@H](C)[C@@H]([C@@H](CC(=O)N1CCC[C@H]1[C@H](OC)[C@@H](C)C(=O)N[C@@H](Cc1ccccc1)c1nccs1)OC)N(C)C(=O)[C@@H](NC(=O)[C@H](C(C)C)N(C)C)C(C)C`, the result in test [1] was inactive. Besides, in test [3], the 50% inhibitory concentration (IC50) is 0.00417 µM (active).
As to `CN(C)CCN1C(=O)c2cccc3cc(NC(N)=O)cc(c23)C1=O`, the AC50 in test [1] was 18.6 µM (active). Besides, the outcome in test [3] was inactive.
Turning to `CC[C@H](Nc1ncnc2nc[nH]c12)c1oc2ccccc2c(=O)c1-c1cccc(F)c1`, the compound was classed as inactive in [1] and in test [3].
As for `C[C@@H](O)[C@@H](C)Oc1nc(Nc2ccc(S(=N)(=O)C3CC3)cc2)ncc1C(F)(F)F` (some centres not stated), the AC50 in test [1] was 20.9 µM (active). Besides, the call in test [3] was inactive.
On the same counts, the results for `C[C@H]1C[C@@H](n2c(Nc3ccc(OC(F)(F)F)cc3)nc3cc(CCC(=O)O)ccc32)CC(C)(C)C1` are 23.5 µM (active) and “inactive”.
With `CC(C)NCCCn1c(Sc2cc(Cl)cc(Cl)c2)nc2c(N)ncnc21`, the compound was called inactive in [1], in test [2] and in test [3].
`CC[C@@]1(O)C(=O)OCc2c1cc1n(c2=O)Cc2c-1nc1ccccc1c2CCNC(C)C`: the AC50 in test [1] is 0.00742 µM (active). In addition, the outcome in test [3] was inactive.
Take `COc1cccc(Nc2ncnn3ccc(CN4CC[C@@H](N)[C@H](O)C4)c23)c1`: the AC50 in test [1] is 14.8 µM (active). Further, the outcome in test [2] and in test [3] was inactive.
Consider `CN1C[C@@H]2c3ccccc3Oc3ccc(Cl)cc3[C@H]2C1`, for which the outcome in test [1], in test [2] and in [3] was inactive. For the same compound, the fold change was 0.885 (inactive) in [6] (stronger effect = lower value, cell number ratio, induced over uninduced) and 1.23 in test [6] (measured here: relative caspase fold change +Dox/-Dox). Also, the cell count amounted to 6350 in test [6] (measured here: total cells with miR-34 induction, stronger effect = lower value) and 7170 in test [6] (measured here: total cells without miR-34 induction). The z-score is -0.348 (inactive) in [7] (MELAS cybrid survival, CellTiter-Glo 48 h, stronger effect = higher value) and 0.514 in test [7] (Rieske KO mouse fibroblast survival, CellTiter-Glo 72 h).
For the compound `NC(=O)c1cc(F)cc2c1C(=O)N(C1CCN(C3CCC(F)(F)CC3)CC1)C2`, the compound was classed as inactive in test [1], in test [2] and in test [3].
For `CNC(=O)c1ccc(-c2cnc3ncc(Cc4ccc5ncccc5c4)n3n2)cc1F`, the result in test [8], in test [9], in [10], in test [11], in test [12] and in test [13] was inactive. The result in test [3] was inactive.
